Reference: PubChem BioAssay (NCI)
Values joined by “and” are separate entries in the source; they are usually repeats but may differ in a detail not shown here. Identical values can stand only once. Compounds without any hit were thinned out: in the full panel of roughly 83,000, 20% have a hit.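 How to read the values: 0–100, growth inhibition (40 = 60% inhibited); 0, no net growth; -100 to 0, cell death (-40 = 40% of starting cells died; -100 = all dead).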 Active and inactive are the calls of the source. Rule for the calls: active = growth percent below 10; inactive = the rest.

How the values were obtained:
Experiment in all cases: NCI-60 one-dose screen, 48 h (100 = growth as untreated, 0 = no growth, -100 = all killed)
SR leukemia = details: 10 µM unless noted
RPMI-8226 leukemia = details: 10 µM unless noted
OVCAR-8 ovarian = details: 10 µM unless noted
OVCAR-5 ovarian = details: 10 µM unless noted
OVCAR-4 ovarian = details: 10 µM unless noted
IGROV1 ovarian = details: 10 µM unless noted
OVCAR-3 ovarian = details: 10 µM unless noted
HS 578T breast = details: 10 µM unless noted
NCI/ADR-RES ovarian = details: 10 µM unless noted
T-47D breast = details: 10 µM unless noted
MDA-MB-435 melanoma = details: 10 µM unless noted
MCF7 breast = system: MCF7 breast
HCT-116 colon = details: 10 µM unless noted
HCC-2998 colon = details: 10 µM unless noted
KM12 colon = details: 10 µM unless noted
BT-549 breast = details: 10 µM unless noted
SK-OV-3 ovarian = details: 10 µM unless noted
SW-620 colon = details: 10 µM unless noted

`CC(=O)Oc1cc(C(C)C)c(OCCN(C)C)cc1C` was tested, and the growth (SR leukemia) was 107% (inactive), the growth (RPMI-8226 leukemia) was 123% (inactive) and 105% (inactive) and the growth (OVCAR-8 ovarian) was -70.9% (active) and 99% (inactive). The growth (OVCAR-5 ovarian) was 92.7% (inactive), the growth (OVCAR-4 ovarian) was 111% (inactive) and 114% (inactive) and the growth (IGROV1 ovarian) was 110% (inactive) and 112% (inactive). The growth (OVCAR-3 ovarian) was 125% (inactive) and 119% (inactive), the growth (HS 578T breast) was 99.2% (inactive) and 97.7% (inactive) and the growth (NCI/ADR-RES ovarian) was 99.5% (inactive) and 111% (inactive). For the same compound, the growth (T-47D breast) was 90% (inactive) and 86.2% (inactive), the growth (MDA-MB-435 melanoma) was 99.2% (inactive) and 99.4% (inactive) and the growth (MCF7 breast; 10 µM unless noted) was 109% (inactive) and 95.7% (inactive). The growth (HCT-116 colon) was 107% (inactive) and 102% (inactive), the growth (HCC-2998 colon) was 99.6% (inactive) and 113% (inactive) and the growth (KM12 colon) was 102% (inactive) and 110% (inactive).
`COc1cc2oc3cc(=O)cc4oc(-c5ccccc5)cc(c2c2c1CCC(c1ccccc1)O2)c43` (configuration not stated) was tested, and the growth (SR leukemia) was 69.6% (inactive), the growth (RPMI-8226 leukemia) was 61.4% (inactive) and the growth (OVCAR-8 ovarian) was 87% (inactive). The growth (OVCAR-5 ovarian) was 106% (inactive), the growth (OVCAR-4 ovarian) was 84.8% (inactive) and the growth (OVCAR-3 ovarian) was 106% (inactive). For the same compound, the growth (HS 578T breast) was 65.7% (inactive), the growth (NCI/ADR-RES ovarian) was 86.6% (inactive) and the growth (T-47D breast) was 55.8% (inactive). The growth (BT-549 breast) was 78.8% (inactive), the growth (MDA-MB-435 melanoma) was 69.2% (inactive) and the growth (MCF7 breast; 10 µM) was 30% (inactive). The growth (MCF7 breast; 100 µM) was 19.2% (inactive) and 3.41% (active), the growth (HCT-116 colon) was 59.7% (inactive) and the growth (HCC-2998 colon) was 60.7% (inactive). For the same compound, the growth (KM12 colon) was 74.3% (inactive).
With `Clc1ccc2sc(-c3ccccc3)nc2c1` the growth (SR leukemia) was 83.1% (inactive), the growth (RPMI-8226 leukemia) was 97% (inactive) and the growth (OVCAR-8 ovarian) was 87.9% (inactive). For the same compound, the growth (OVCAR-5 ovarian) was 120% (inactive), the growth (OVCAR-4 ovarian) was 81.5% (inactive) and the growth (SK-OV-3 ovarian) was 83.6% (inactive). The growth (OVCAR-3 ovarian) was 98.6% (inactive), the growth (HS 578T breast) was 68.7% (inactive) and the growth (NCI/ADR-RES ovarian) was 100% (inactive). For the same compound, the growth (BT-549 breast) was 109% (inactive), the growth (MDA-MB-435 melanoma) was 95.4% (inactive) and the growth (SW-620 colon) was 72.2% (inactive). For the same compound, the growth (MCF7 breast; 10 µM unless noted) was 61.2% (inactive), the growth (HCT-116 colon) was 94.9% (inactive) and the growth (HCC-2998 colon) was 103% (inactive). For the same compound, the growth (KM12 colon) was 104% (inactive).
For `CCOC(=O)c1ccc(N2C(=O)C(Cl)(c3ccccc3)C2c2ccco2)cc1` (configuration not stated), the growth (SR leukemia) was 76.1% (inactive), the growth (RPMI-8226 leukemia) was 43% (inactive) and the growth (OVCAR-5 ovarian) was 98.2% (inactive). The growth (OVCAR-4 ovarian) was 90.4% (inactive), the growth (SK-OV-3 ovarian) was 104% (inactive) and the growth (IGROV1 ovarian) was 99.1% (inactive). The growth (OVCAR-3 ovarian) was 78.8% (inactive), the growth (HS 578T breast) was 69.6% (inactive) and the growth (NCI/ADR-RES ovarian) was 91.3% (inactive). For the same compound, the growth (T-47D breast) was 30.4% (inactive), the growth (BT-549 breast) was 76.5% (inactive) and the growth (MDA-MB-435 melanoma) was 93.4% (inactive). The growth (SW-620 colon) was 77.6% (inactive), the growth (MCF7 breast; 10 µM unless noted) was 62.4% (inactive) and the growth (HCT-116 colon) was 54% (inactive). For the same compound, the growth (HCC-2998 colon) was 95.8% (inactive) and the growth (KM12 colon) was 83.5% (inactive).
With `Cc1cc(O)c(C(C)C)cc1N=O` the growth (SR leukemia) was 110% (inactive), the growth (RPMI-8226 leukemia) was 97.2% (inactive) and the growth (OVCAR-8 ovarian) was 102% (inactive) and 92.1% (inactive). For the same compound, the growth (OVCAR-5 ovarian) was 101% (inactive) and 108% (inactive), the growth (OVCAR-4 ovarian) was 109% (inactive) and 111% (inactive) and the growth (IGROV1 ovarian) was 124% (inactive) and 112% (inactive). The growth (OVCAR-3 ovarian) was 109% (inactive) and 88.8% (inactive), the growth (HS 578T breast) was 104% (inactive) and 114% (inactive) and the growth (NCI/ADR-RES ovarian) was 98.7% (inactive) and 106% (inactive). For the same compound, the growth (T-47D breast) was 82.5% (inactive) and 90.9% (inactive), the growth (BT-549 breast) was 114% (inactive) and 95.9% (inactive) and the growth (MDA-MB-435 melanoma) was 99.5% (inactive) and 117% (inactive). The growth (SW-620 colon) was 123% (inactive) and 104% (inactive), the growth (MCF7 breast; 10 µM unless noted) was 90.8% (inactive) and 94.9% (inactive) and the growth (HCT-116 colon) was 94.4% (inactive) and 93.8% (inactive). The growth (HCC-2998 colon) was 98.1% (inactive) and 102% (inactive) and the growth (KM12 colon) was 109% (inactive) and 110% (inactive).
For `CCOC(=O)c1ccncc1`, the growth (SR leukemia) was 101% (inactive), the growth (RPMI-8226 leukemia) was 106% (inactive) and the growth (OVCAR-8 ovarian) was 112% (inactive). The growth (OVCAR-5 ovarian) was 107% (inactive), the growth (OVCAR-4 ovarian) was 117% (inactive) and the growth (OVCAR-3 ovarian) was 105% (inactive). The growth (HS 578T breast) was 101% (inactive), the growth (NCI/ADR-RES ovarian) was 110% (inactive) and the growth (T-47D breast) was 95% (inactive). The growth (MDA-MB-435 melanoma) was 107% (inactive), the growth (SW-620 colon) was 104% (inactive) and the growth (MCF7 breast; 10 µM unless noted) was 97.9% (inactive). For the same compound, the growth (HCT-116 colon) was 107% (inactive), the growth (HCC-2998 colon) was 105% (inactive) and the growth (KM12 colon) was 105% (inactive).
`CC(C)(C)C1CCC(=NO)CC1` (configuration not stated) was tested, and the growth (SR leukemia) was 116% (inactive), the growth (RPMI-8226 leukemia) was 92.5% (inactive) and the growth (OVCAR-8 ovarian) was 91.9% (inactive). The growth (OVCAR-5 ovarian) was 90.3% (inactive), the growth (OVCAR-4 ovarian) was 97.3% (inactive) and the growth (IGROV1 ovarian) was 99.5% (inactive). For the same compound, the growth (OVCAR-3 ovarian) was 104% (inactive), the growth (HS 578T breast) was 102% (inactive) and the growth (NCI/ADR-RES ovarian) was 103% (inactive). The growth (T-47D breast) was 96.6% (inactive), the growth (BT-549 breast) was 115% (inactive) and the growth (MDA-MB-435 melanoma) was 99.8% (inactive). For the same compound, the growth (SW-620 colon) was 106% (inactive), the growth (MCF7 breast; 10 µM unless noted) was 83.9% (inactive) and the growth (HCC-2998 colon) was 107% (inactive). The growth (KM12 colon) was 103% (inactive).
